Data as given in PubChem BioAssay (NCI).
The panel holds about 83,000 compounds, 20% with a hit somewhere; the sample as a whole holds those more often.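 Plates (96-well) were seeded with cells, treated with compound at one concentration, and incubated for 48 hours before percent growth was determined.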 Activity calls are given as the source filed them. The calls were made as follows: active = growth percent below 10; inactive = the rest.

What follows are compounds tested on MALME-3M melanoma (assay: NCI-60 one-dose screen, 48 h (100 = growth as untreated, 0 = no growth, -100 = all killed)). Conditions: 10 µM unless noted.

| Compound | growth |
| --- | --- |
| O=C1Nc2ccc(Br)cc2/C1=N\c1nnc(-c2ccc(Cl)cc2)o1 | 34.1% (inactive) |
| C#C[C@]1(O)CC[C@H]2[C@@H]3CC=C4c5sc(Nc6cccc(C)n6)nc5CC[C@]4(C)[C@H]3CC[C@@]21C | 5.14% (active) |
| CS(=O)(=O)c1ccc2c(c1)c1c(n2Cc2ccc(Cl)cc2)CCCC1 | 74.4% (inactive) |
| COc1ccc(-c2nnc(/N=C3/C(=O)Nc4ccc(Br)cc43)o2)cc1 | 98.4% (inactive) |
| COc1ccc(S(=O)(=O)n2cc(C=O)c3ccccc32)c(OC)c1 | 79.7% (inactive) |
| O=C1c2c(c3c4cccnc4[nH]c3c3ccc4ccccc4c23)C(=O)N1CCN1CCOCC1 | 64.4% (inactive) |
| COc1ccc(NC2=C(Cl)C(=O)C(C)=C(C)C2=O)cc1 | 99.8% (inactive) |
| COc1ccc(-c2cc(-c3ccc(Cl)cc3)nc3nc(N)nn23)cc1 | 118% (inactive) |
| C#C[C@]1(O)CC[C@H]2[C@@H]3CC=C4c5sc(Nc6nc(C)cc(OC)n6)nc5CC[C@]4(C)[C@H]3CC[C@@]21C | 24% (inactive) |
| COc1ccc(/C=C/C(=O)c2nnn(-c3ccc(C(=O)O)cc3)c2C)cc1OC | 95.8% (inactive) |
| COc1cc(O)c2c(c1)/C=C/C[C@H](O)[C@H](O)C(=O)/C=C\C[C@H](C)OC2=O | -20.3% (active) |
| COc1ccccc1/C=C/C(=O)c1nnn(-c2ccc(C(=O)O)cc2)c1C | 86.8% (inactive) |
| O=S(=O)(Nc1ccc(C2CC2)cc1)c1ccc(-c2cnc(C3CC3)o2)cc1 | 66.6% (inactive) |
| COc1cc(/C=N/Nc2ccnc3cc(Cl)ccc23)cc(OC)c1O | -88.3% (active) |
